According to PubChem BioAssay (NCI):
About 83,000 compounds went through this panel and 20% of them were active in at least one assay; those are over-represented in the sample as a whole.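 Activity criterion: percent growth below 10, measured after cells in 96-well plates were exposed to a single compound concentration for 48 hours.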 Unmarked numbers belong to inactive results. Calls of active or inactive are those of the source.

Legend:
Test in all cases: NCI-60 one-dose screen, 48 h (100 = growth as untreated, 0 = no growth, -100 = all killed)
Details in all cases: 10 µM unless noted
NCI-H23 lung = system: NCI-H23 lung
NCI-H226 lung = system: NCI-H226 lung
NCI-H322M lung = system: NCI-H322M lung
HOP-62 NSCLC = system: HOP-62 NSCLC
NCI-H460 lung = system: NCI-H460 lung
HOP-92 NSCLC = system: HOP-92 NSCLC
NCI-H522 lung = system: NCI-H522 lung
A549/ATCC NSCLC = system: A549/ATCC NSCLC
786-0 renal = system: 786-0 renal
COLO 205 colon = system: COLO 205 colon
DU-145 prostate = system: DU-145 prostate
K-562 leukemia = system: K-562 leukemia
MALME-3M melanoma = system: MALME-3M melanoma
MDA-MB-231 breast = system: MDA-MB-231 breast
SF-268 CNS = system: SF-268 CNS
SF-295 CNS = system: SF-295 CNS
SF-539 CNS = system: SF-539 CNS
UACC-257 melanoma = system: UACC-257 melanoma
M14 melanoma = system: M14 melanoma
RXF 393 renal = system: RXF 393 renal

Structure (SMILES) | growth (NCI-H23 lung) | growth (NCI-H226 lung) | growth (NCI-H322M lung) | growth (HOP-62 NSCLC) | growth (NCI-H460 lung) | growth (HOP-92 NSCLC) | growth (NCI-H522 lung) | growth (A549/ATCC NSCLC) | growth (786-0 renal) | growth (COLO 205 colon) | growth (DU-145 prostate) | growth (K-562 leukemia) | growth (MALME-3M melanoma) | growth (MDA-MB-231 breast) | growth (SF-268 CNS) | growth (SF-295 CNS) | growth (SF-539 CNS) | growth (UACC-257 melanoma) | growth (M14 melanoma) | growth (RXF 393 renal)
CCn1cc(C2NC(=O)c3ccccc3N2)c2cccc(C)c21 (centres undefined) | 30.1% | 57.2% | 36.7% | 31.6% | 1.6% (active) | 80.5% | -39.8% (active) | 18.4% | 39.4% | -17.3% (active) | 12.2% | 3.49% (active) | 48% | 15.3% | 43.2% | 3.52% (active) | -49.7% (active) | 66.7% | 8.05% (active) | –
O=S(=O)(c1ccccc1)N1CCCc2ccccc21 | 102% | 104% | 99% | 94.2% | 107% | 88.5% | 82.2% | 91.4% | 102% | 112% | 112% | 97% | 93.6% | 98.8% | 95.5% | 98.5% | 102% | 96.3% | 102% | –
COc1ccc(-c2nc(SCC(C)C)nc(N/N=C(/C)c3ccc(OC)c(OC)c3)c2C#N)cc1 | 89.7% | 94.1% | 79.7% | 86.9% | 65.9% | 38.4% | 80.8% | 99.8% | 96.9% | 110% | 87.7% | 69.5% | 88.9% | 74.5% | 79.1% | 92.8% | 80.9% | 105% | 94% | –
COc1cc(-c2nc3sccn3c2-c2ccnc(NCCNS(=O)(=O)c3ccc(F)cc3)n2)ccc1F | 13% | 3.23% (active) | 29.7% | 32.3% | 13.6% | 18.8% | -6.6% (active) | 5.95% (active) | 30.9% | 5.45% (active) | 19.6% | 5.81% (active) | -34.2% (active) | 22.3% | 19% | 4.27% (active) | 31.2% | -12.7% (active) | 9.49% (active) | –
CCCc1cc2c(cc1Br)OCO2 | 96.2% | 106% | 108% | 84% | 106% | 86.9% | 87.9% | 80.7% | 89.3% | 109% | 111% | 121% | 117% | 113% | 106% | 96.5% | 98.8% | 91.5% | 88.5% | –
CS(=O)(=O)c1ccc(-c2cc3c(oc2=O)-c2ccccc2OC3O)cc1 (centres undefined) | 90.3% | 74.7% | 107% | 94.9% | 91.7% | 38.1% | 92.7% | 104% | 88.7% | 114% | 87.1% | 81% | 101% | 98.7% | 96.6% | 75.7% | 90.2% | -3.93% (active) | 101% | –
C#CCn1cc(C=C2C(=O)NC(=S)NC2=O)c2cc(Cl)ccc21 | -4.83% (active) | 61.6% | 80.3% | -5.32% (active) | 14.6% | 48.4% | 51.1% | 98.3% | -54.2% (active) | 33.2% | 3.03% (active) | 15% | 43.5% | -26.1% (active) | 6.45% (active) | 46.4% | -57.2% (active) | 61.7% | 44.4% | –
COc1cccc(CCC(=O)c2cc3c(N)c(C(=O)Nc4ccccc4)sc3nc2C)c1 | 67.9% | 71.5% | 52.7% | 45.1% | 11.7% | 74.2% | 37.5% | 39.6% | 50.2% | – | 65.8% | 12.2% | 27% | 44.9% | 53.4% | 24.9% | 23.9% | 63.3% | 23.3% | –
COc1ccc(OC)c(/C=C/[C@H]2O[C@@H](C)[C@H](O)[C@@H]2O)c1 | 99.6% | 96.1% | 97.5% | 106% | 106% | 94.7% | 91.7% | 99.4% | – | 111% | 121% | 93% | 96.7% | 98.4% | 111% | 102% | 100% | 104% | 103% | 117%
C(=N\Nc1ncc(-c2cc3cc4c(cc3o2)OCO4)s1)/c1c[nH]c2ccccc12 | -25.8% (active) | -56.3% (active) | 26.7% | -18.4% (active) | -27.2% (active) | -0.218% (active) | -42.2% (active) | -38.6% (active) | -40% (active) | – | -41.3% (active) | 4.08% (active) | -45.6% (active) | -27% (active) | -34.6% (active) | -41.1% (active) | -80% (active) | 3.52% (active) | 16.6% | –
CCOC(=O)c1c(O)cc(-c2ccccc2)cc1-c1sc(N(C)Cc2ccccc2)nc1Cl | 98.7% | 94% | 106% | 104% | 102% | 91.3% | 86.4% | 98.8% | -97.1% (active) | – | 108% | 93.4% | 100% | 103% | 95.8% | 99.6% | 97% | 96.1% | -85% (active) | –
COc1ccc(NC(=O)c2sc3nc(C)c(C(=O)CCc4cccc(OC)c4)cc3c2N)cc1 | 81.1% | 89.7% | 40.1% | 70.8% | 1.32% (active) | 88.4% | 78.7% | 30.2% | 78.5% | – | 71.7% | 20% | 62.5% | 85.8% | 80.2% | 15.7% | 72% | 89% | 70.1% | –
C#CCNC(=O)[C@H](Cc1ccccc1)NC(=O)[C@]12CC[C@@H](C(=C)C)[C@@H]1[C@H]1CC[C@@H]3[C@@]4(C)Cc5c([nH]c6ccccc56)C(C)(C)[C@@H]4CC[C@@]3(C)[C@]1(C)CC2 | 94.9% | 90.2% | 93.9% | 95.2% | 104% | 69.7% | 87.9% | 84.7% | 87.8% | – | 101% | 83.9% | 113% | 97.7% | 92.6% | 96.6% | 102% | 96.7% | 96.4% | 93.9%
Cc1ccc(-c2csc(/N=C3\C(=O)Nc4ccccc43)n2)cc1 | 23.5% | 62.1% | 47.1% | 25.3% | 8.52% (active) | -16.1% (active) | -57.6% (active) | 23% | 14.7% | – | 42.2% | 1.43% (active) | -3.69% (active) | 11.2% | 33% | 13.9% | 20.3% | 11.9% | 13.4% | -4.86% (active)
COc1ccc(/C=C/C(=O)c2ccc(Nc3ncnc4ccccc34)cc2)cc1OC | 73.3% | 104% | 92.4% | 92.8% | 83.8% | 74% | 92.7% | 68.3% | 79.2% | 109% | 83.1% | – | 101% | 72.1% | 68.1% | 79.6% | 98.1% | 98.6% | 64.7% | –
O=C(O)c1ccc[n+](CC(=O)N2CCN(c3cc4c(cc3F)c(=O)c(C(=O)O)cn4C3CC3)CC2)c1 | 87.7% | 93.7% | 103% | 105% | 95.6% | 109% | -86.6% (active) | 106% | 58.9% | 45.4% | 96.1% | – | -34% (active) | 98.3% | 70.1% | 116% | 69.1% | 80.1% | 64.6% | –
Nc1c(C(=O)Nc2cccc3ccncc23)sc2nc3c(cc12)C(=O)CCC3 | 58.1% | 73.8% | 72.3% | 62.8% | 11.6% | 69.6% | -15.7% (active) | 38.6% | 44.5% | – | 38.5% | 24.8% | 63.7% | 62.8% | 55.1% | 20.1% | 16.1% | 49.2% | 26.1% | 29.8%
CNC(=O)Nc1ccc(-c2nc(N3CCOCC3)nc3c2cnn3C2CCOCC2)cc1 | 17.5% | -12.4% (active) | -9.52% (active) | -11% (active) | 11.8% | -27.6% (active) | -0.372% (active) | -1.33% (active) | – | 5.84% (active) | 9.63% (active) | 20.1% | -37.6% (active) | 5.07% (active) | 15.7% | -45% (active) | -24.4% (active) | -24.9% (active) | -12.1% (active) | -35.3% (active)
NC(=S)N/N=C(\c1ccc(Cl)cc1)C1CC1 | 89.7% | 74.7% | 88% | 80.1% | 102% | 97.2% | 97.3% | 92.5% | 105% | – | 99% | 38.3% | 87.1% | 70% | 98.2% | 83.1% | 88.6% | 63.7% | 87.7% | 104%
Cn1c(COC(=O)NCCc2ccccn2)nc2c(N3CCOCC3)nc(Cl)nc21 | 16.9% | 25.2% | 78.9% | 42.3% | 38.3% | -29.5% (active) | -24% (active) | 44.2% | -74.7% (active) | – | 8% (active) | 2.75% (active) | -71.2% (active) | -64.5% (active) | 46% | 71.7% | -19.8% (active) | 18.1% | -59.2% (active) | –
COc1ccccc1/C=C1\COc2ccc(-c3ccccc3)cc2C1=O | 68% | 88.4% | 80% | -55.3% (active) | 12.2% | 49.3% | 51.9% | 37.8% | -49.2% (active) | – | 7.94% (active) | 3.54% (active) | 73.7% | 43.8% | 22.1% | 22.2% | 30.5% | 56.9% | 17.4% | –
CCOC(=O)c1c(SC)nn(-c2cc(=O)[nH]c3ccc(Br)cc23)c1N | 96% | 99.2% | 106% | 89.7% | 87.8% | 95.8% | 95.1% | 98.1% | 97.6% | – | 94.6% | – | 105% | 110% | 90.7% | 107% | 102% | 112% | 109% | –
COc1ccc2c(c1)OC1=C(C(=O)OC1)C2c1cc(OC)c(OC)c(OC)c1 (centres undefined) | 31.8% | 26.8% | 52.6% | 33.2% | 5.28% (active) | 74.8% | -32.5% (active) | 20.7% | 36.8% | – | 6.88% (active) | 14.1% | 61.1% | 42.7% | 32% | 8.32% (active) | 0.966% (active) | 39.6% | 10.2% | –
COC(=O)C1NC(=S)N(c2ccc(Cl)cc2)C1/C=C/c1ccccc1 (centres undefined) | 91% | 104% | 110% | 103% | 109% | 78.6% | 93.7% | 98.1% | – | 108% | 100% | 106% | 103% | 95% | 101% | 91% | 94.6% | 99.3% | 87.1% | 110%
CN(C)CCCn1c2c(c3ccc(-c4ccn[nH]4)cc3c1=O)C(=O)c1ccccc1-2 | 21.6% | 6.87% (active) | 81.9% | 5.59% (active) | 1.55% (active) | 34.1% | 25.9% | 0.619% (active) | 2.46% (active) | – | 4.84% (active) | 24.5% | 39.7% | 71.1% | 44.6% | 1.34% (active) | 46.4% | 70.3% | 48% | 68.3%
